Assay results as given in the supplement of paper PMC7366291.
Counter-ions that a name gives are not always drawn. ± gives the standard deviation of the averaged measurements.

What follows are molecules tested on Danio rerio Tg(wt1b:EGFP) embryo, pronephros (assay: pronephric angle neck segment to proximal convoluted tubule (mean of left and right), fold change vs DMSO control; higher = larger pronephric angle). Details: 25 µM; exposure: 24-48 hpf.
In short: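 Features are reported as fold changes against the mean of same-day DMSO-treated embryos. Before that, values more than 2 SD away from the feature mean were excluded. The embryos, dechorionated Tg(wt1b:EGFP) zebrafish, had been exposed from 24 to 48 hpf at 28.5°C to 25 μM compound in 0.5% DMSO in HEPES-buffered E3 with 0.003% PTU, and distances and angles came from 16 manually set points on maximum projections of dorsal pronephros images in Fiji.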

Point of comparison: `CN(C)CCC=C1c2ccccc2C=Cc2ccccc21` [Cyclobenzaprine hydrochloride], “pronephric angle neck segment” value 1.03 ± 0.0042. Against it:
- CC(C)NC[C@H](O)COc1ccc(CC(N)=O)cc1 [(S)-(-)-Atenolol] — within error, 0.959 ± 0.08
- COc1cc(C(=O)NS(=O)(=O)c2ccccc2C)ccc1Cc1cn(C)c2ccc(NC(=O)OC3CCCC3)cc12 [Zafirlukast] — within error, 1.09 ± 0.065
- CS(=O)(=O)c1ccc([C@@H](O)[C@@H](CF)NC(=O)C(Cl)Cl)cc1 [Florfenicol] — within error, 1.01 ± 0.034
- CC(=O)OCC(=O)[C@@]12N=C(C)O[C@@H]1C[C@H]1[C@@H]3CCC4=CC(=O)C=C[C@]4(C)[C@H]3[C@@H](O)C[C@@]12C [Deflazacort] — lower, 0.944 ± 0.058
- CCC(C)(C)c1ccc(CC(C)CN2C[C@@H](C)O[C@@H](C)C2)cc1 (some centres not stated) [Amorolfine hydrochloride] — within error, 0.983 ± 0.05
- O=C(O)CN(CCN(CC(=O)O)CC(=O)O)CCN(CC(=O)O)CC(=O)O [Pentetic acid] — lower, 0.9888 ± 0.0057
- CC(=O)Nc1nnc(S(N)(=O)=O)s1 [Acetazolamide] — lower, 0.9766 ± 0.0062
- CN(C(=O)CN(CCO)CC(=O)N(C)C(C)(C)Cc1ccccc1)C(C)(C)Cc1ccccc1 [Oxethazaine] — lower, 0.94 ± 0.059
- CN(C)CCC(c1ccc(Br)cc1)c1ccccn1 (configuration not stated) [Brompheniramine maleate] — within error, 1.05 ± 0.056
- CC(C)c1nc(CN(C)C(=O)N[C@H](C(=O)N[C@@H](Cc2ccccc2)C[C@H](O)[C@H](Cc2ccccc2)NC(=O)OCc2cncs2)C(C)C)cs1 [Ritonavir] — within error, 1.02 ± 0.033
- NC(=O)c1ncn([C@@H]2O[C@H](CO)[C@@H](O)[C@H]2O)n1 [Ribavirin] — lower, 0.985 ± 0.017
- CN1CCN2c3ncccc3Cc3ccccc3C2C1 (configuration not stated) [Mirtazapine] — within error, 0.994 ± 0.056
- NC(=O)N/N=C/c1ccc([N+](=O)[O-])o1 [Nitrofural] — lower, 0.982 ± 0.017
- O=C(O)c1cc(=O)c2c(OCC(O)COc3cccc4oc(C(=O)O)cc(=O)c34)cccc2o1 [Cromolyn disodium salt] — lower, 1.0048 ± 0.00061
- O=C(CCCN1CCN(c2ccccn2)CC1)c1ccc(F)cc1 [Azaperone] — lower, 1 ± 0.019
- CCCCNc1ccc(C(=O)OCCOCCOCCOCCOCCOCCOCCOCCOCCOC)cc1 [Benzonatate] — higher, 1.09 ± 0.039
- CCCc1ncc(C[n+]2ccccc2C)c(N)n1 [Amprolium hydrochloride] — lower, 1 ± 0.018
- CC(C)NC(=N)NC(=N)Nc1ccc(Cl)cc1 [Proguanil hydrochloride] — within error, 1.02 ± 0.054
- CO[C@H]1/C=C/O[C@@]2(C)Oc3c(C)c(O)c4c(O)c(c(/C=N/N5CCN(C6CCCC6)CC5)c(O)c4c3C2=O)NC(=O)/C(C)=C\C=C\[C@H](C)[C@H](O)[C@@H](C)[C@@H](O)[C@@H](C)[C@H](OC(C)=O)[C@@H]1C [Rifapentine] — within error, 1.1 ± 0.094
- NCC[C@H](O)C(=O)N[C@@H]1C[C@H](N)[C@@H](O[C@H]2O[C@H](CN)[C@@H](O)[C@H](O)[C@H]2O)[C@H](O)[C@H]1O[C@H]1O[C@H](CO)[C@@H](O)[C@H](N)[C@H]1O [Amikacin hydrate] — within error, 1.04 ± 0.02
- CNCCC(Oc1ccccc1OC)c1ccccc1 (configuration not stated) [Nisoxetine hydrochloride] — higher, 1.06 ± 0.022
- N[C@@H]1CCCCN(c2c(F)cc3c(=O)c(C(=O)O)cn(C4CC4)c3c2Cl)C1 [Besifloxacin hydrochloride] — within error, 1.02 ± 0.018
- Cn1c(=O)c2c(ncn2C)n(C)c1=O [Caffeine] — within error, 1.05 ± 0.099
- O=c1[nH]cnc2c1ncn2[C@H]1CC[C@@H](CO)O1 [Didanosine] — lower, 0.972 ± 0.041
- O=C(O)Cc1ccccc1Nc1c(Cl)cccc1Cl [Diclofenac sodium] — higher, 1.63 ± 0.018
- COc1ccc2cc(CCC(C)=O)ccc2c1 [Nabumetone] — within error, 1.06 ± 0.038
- Cc1ncc([N+](=O)[O-])n1CCO [Metronidazole] — lower, 0.884 ± 0.061
- CCN(CC)CCOC(=O)C(c1ccccc1)c1ccccc1 [Adiphenine hydrochloride] — lower, 0.98401 ± 0.00017
- Nc1nc(=O)c2c([nH]1)NC[C@@H](CNc1ccc(C(=O)N[C@@H](CCC(=O)O)C(=O)O)cc1)N2C=O [Folinic acid calcium salt] — lower, 0.979 ± 0.042
- NC(=O)N1c2ccccc2CC(=O)c2ccccc21 [Oxcarbazepine] — lower, 0.9454 ± 0.0088
- CC(=O)OCC(=O)[C@@]12OC3(CCCC3)O[C@@H]1C[C@H]1[C@@H]3CCC4=CC(=O)C=C[C@]4(C)[C@@]3(F)[C@@H](O)C[C@@]12C [Amcinonide] — within error, 1.01 ± 0.019
